Several values for one entry are separate records, joined by “and”; a condition that tells them apart may be missing. Identical values can stand only once. Results filed as inconclusive are left out. Activity calls are given as the source filed them. Unless noted, calls follow the shape of the dose curve; as a rule, active = well fitted curve in the direction sought with a large enough effect; inconclusive = small, poorly fitted or top-dose-only effect, or another doubt; inactive = no such curve, though single readings can be large; an effect the other way counts as inactive or inconclusive.
Tests used:
[1] = Cell Viability - BJ (AID 421; calls by dose curve;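 also: potency is read from the fitted curve at half-maximal effect; cells exposed to compound for 40 hours at 37 °C before readout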); conditions: BJ fibroblast viability, qHTS
How it was run: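 Cytotoxicity in human BJ foreskin fibroblasts is scored as loss of cellular ATP after a 40-hour exposure, measured by luciferase luminescence. Controls are DMSO and 100 uM tamoxifen.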

[2] = Cell Viability - Jurkat (AID 426;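 active = dose-dependent loss of cell ATP signal giving a full or clear fitted curve, ranked by lower potency value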;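 also: potency is read from the fitted curve at half-maximal effect; cells exposed to compound for 40 hours at 37 °C before ATP read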); conditions: qHTS
How it was run: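 Cytotoxicity was scored as loss of cellular ATP, measured by luciferase-based luminescence, in Jurkat clone E6-1 cells after 40 h compound treatment; tamoxifen and doxorubicin served as positive controls.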

[3] = Cell Viability - Hek293 (AID 427;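 active = compounds whose dose-response curve shows a full or clear partial loss of cell viability, called from curve shape rather than a numeric limit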;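 also: potency is read from the fitted curve at half-maximal effect; cells exposed to compound for 40 hours at 37 °C before reading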); conditions: qHTS
How it was run: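 qHTS, human embryonic kidney (adenovirus-transformed) cells; 40 hr cpd, 37 °C; CellTiter-Glo ATP luminescence. Norm: DMSO = 0, 100 uM tamoxifen = 100% inhibition. Hill-fit AC50.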

[4] = Cell Viability - HepG2 (AID 433; calls by dose curve;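 also: potency is read from the fitted curve at half-maximal effect; potency for ATP loss meaning cytotoxicity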); conditions: qHTS
How it was run: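 Cytotoxicity is scored as loss of intracellular ATP in HepG2 cells exposed to compounds for 40 h. Concentration-response curves, normalized to DMSO and 100 uM tamoxifen, give AC50 values.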

[5] = Cell Viability - MRC5 (AID 434; calls by dose curve;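 also: potency is read from the fitted curve at half-maximal effect; cells exposed to compound for 40 hours at 37 °C; potency reflects cytotoxicity seen as loss of intracellular ATP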); conditions: MRC5 lung fibroblast viability, qHTS
How it was run: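 Decrease in intracellular ATP, quantified by luciferase light output, reflects compound toxicity toward MRC5 cells exposed for 40 hr in complete culture medium. Concentration-response curves, scaled between DMSO and 100 uM tamoxifen, gave AC50 values.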

[6] = Cell Viability - SK-N-SH (AID 435; calls by dose curve;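 also: potency is read from the fitted curve at half-maximal effect; compound exposure lasted 40 h at 37 °C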); conditions: SK-N-SH neuroblastoma cell viability qHTS
How it was run: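 Cells seeded at 1500 per well and incubated 5 hr at 37 °C. Compound added, then 40 hr at 37 °C. CellTiter-Glo added, 20 min at room temperature, luminescence read.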

[7] = Cell Viability - HUV-EC-C (AID 542); conditions: HUV-EC-C endothelial cell viability, qHTS; series mostly up to 92.2 µM; also: % is scaled to controls: 0 for no effect and ±100 for the full control effect; nearly all actives have a fitted effect of over 35% in size
How it was run: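 Concentration-dependent ATP loss in HUV-EC-C cells is the measure. Exposure lasts 40 hr at 37 °C; luminescence follows CellTiter-Glo addition, and Hill fits give AC50.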

[8] = Cellular Toxicity (caspase-3) HepG2 (AID 654); conditions: HepG2 caspase-3 activation, luminescence, 0% = DMSO only, 100% = tamoxifen; series mostly up to 92.2 µM;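 also: cells exposed to compound for 16 hours before reading; 0% = DMSO alone and 100% = caspase signal from 100 µM tamoxifen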
How it was run: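 Concentration-response AC50 values reflect caspase-3/7 induction in HepG2 cells after 16 hours of compound exposure, quantified by luminescence from liberated aminoluciferin and referenced to 100 uM tamoxifen as full stimulation.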

[9] = Cellular Toxicity (caspase-3) SK-N-SH (AID 661); conditions: SK-N-SH caspase-3 activation, qHTS; series mostly up to 91.7 µM
How it was run: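 Apoptosis readout in SK-N-SH neuroblastoma: Caspase-Glo 3/7 luminescence following 16 hr treatment in complete culture medium. Normalization used DMSO and 10 uM staurosporine controls.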

[10] = Cellular Toxicity (caspase-3) N2a (AID 665); conditions: N2a cells, luminescence, normalized: DMSO 0%, 10 µM staurosporine 100%; series mostly up to 92.2 µM;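 also: compound exposure lasted 16 h at 37 °C before readout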
How it was run: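 Concentration-response qHTS: compound-induced caspase-3/7 luminescence in N2a cells (16 h, 37 °C), relative to DMSO and 10 uM staurosporine controls; AC50 obtained using the standard Hill equation.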

[11] = Cellular Toxicity (caspase-3) NIH 3T3 (AID 666); conditions: NIH 3T3 caspase-3 activation, apoptosis/toxicity; series mostly up to 92.2 µM;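 also: caspase signal read after 16 h compound exposure; 0% = DMSO basal and 100% = 100 µM tamoxifen stimulation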
How it was run: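 Activity: caspase-3/7 induction, NIH 3T3 cells, 16 hr treatment at 37°C, luminescent Caspase-Glo detection; AC50 via Hill equation.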

[12] = Cellular Toxicity (caspase-3) Renal Proximal Tubule (AID 667); conditions: renal proximal tubule cells; series mostly up to 91.7 µM;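 also: cells exposed to compound for 16 hours at 37 °C before detection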
How it was run: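 In qHTS format, rat primary proximal tubule cells seeded at 1000 per well are exposed to compounds for 16 hours at 37 °C. An increase in Caspase-Glo 3/7 luminescence indicates caspase activation.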

[13] = MultiTox-Fluor Cytotoxicity Assay - LYMP1-003 - Dead Cells (AID 961); conditions: LYMP1-003 lymphoblastoid cells, dead-cell protease fluorescence; series mostly up to 92.2 µM; also: nearly all actives have a fitted effect of over 70% in size
How it was run: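 LYMP1-003 lymphoblastoid, 2500 cells/well, 5 hr settle then 16 hr cpd at 37 C; MultiTox-Fluor reagent 60 min RT; Ex/Em 485/520 dead-cell signal; norm. DMSO = 0%, 15 uM tetraoctylammonium bromide = 100%; Hill AC50.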

[14] = Cell Viability - LYMP2-007 (AID 979); conditions: LYMP2-007 lymphoblastoid cell viability; series mostly up to 92.2 µM;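 also: cells exposed to compound for 24 h before reading; 0% = DMSO only and the negative end = 92 µM tetraoctylammonium bromide; nearly all actives have a fitted effect of over 60% in size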
How it was run: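 Measured via luciferase-based ATP quantitation: lymphoblastoid cells, 24 hr compound exposure at 37 C, AC50 from Hill fits.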

[15] = Cell Viability - LYMP1-002 - Assay at 24 hr (AID 993); conditions: LYMP1-002 lymphoblastoid cells viability; series mostly up to 92.2 µM; also: % is scaled to controls: 0 for no effect and ±100 for the full control effect
How it was run: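 Viability was judged from intracellular ATP using a luciferase read-out, following a 24-hour compound incubation at 37 C of lymphoblastoid cells seeded at 2500 per well. Concentration-response data were fitted to the Hill equation for AC50.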

[16] = qHTS Assay for Identification of Small Molecule Inducers of Hypoxia Response (AID 2120; active = well fitted curve in the direction sought with a large enough effect in the signal ratio, with a control signal flat, not every such curve was filed as active; the % refers to the signal ratio; also: 0% is about no effect); conditions: hypoxia response reporter cells, beta-lactamase ratio readout; series mostly up to 104 µM
How it was run: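 HRE-bla ME-180, 2500 cells/well, 0.5% dialyzed FBS medium; cpd titration, 17 h 37 degrees C; CCF4 2.5 h RT; Ex 405, Em 460/530 ratio -> %Activity, AC50.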

[17] = target: Peroxisome proliferator-activated receptor alpha (Homo sapiens) (UniProt Q07869); test: qHTS assay for small molecule agonists of the peroxisome proliferator-activated receptor alpha (PPARalpha) signaling pathway (AID 651778); conditions: PathHunter PPARalpha complementation, chemiluminescence, 6 h; stronger effect = higher value; also: % of control where 0% means no effect
How it was run: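 Cells plated at 2,000/well and held overnight at 37 C, 5% CO2, then compound added by pin tool for 6 hr; after PathHunter detection reagent and 60 min at room temperature, chemiluminescence from enzyme complementation was read.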

[18] = qHTS assay for small molecule agonists of the antioxidant response element (ARE) signaling pathway measured by Nrf2-dependant transcriptional activity - cell viability counter screen (AID 720653; active = well fitted curve in the direction sought with a large enough effect in the repeat runs; an effect the other way counts as inactive or inconclusive; also: % is scaled to controls: 0 for no effect and ±100 for the full control effect); conditions: ARE-bla HepG2 viability, CellTiter-Glo ATP luminescence, 16 h; stronger effect = lower value
How it was run: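 ARE-bla HepG2 cells (2,000/well) rested 5 hrs at 37C/5% CO2, then exposed to compounds in DMSO for 16 hrs. Viability was read in the same wells as intracellular ATP by luminescence, 30 min at room temperature after reagent addition.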

[19] = qHTS assay for cell viability of HEK293 cells (AID 743288); conditions: ATP luminescence (CellTiter-Glo), 18 h, stronger effect = lower value; also: % is scaled to controls: 0 for no effect and ±100 for the full control effect; nearly all actives have a fitted effect of over 50% in size
How it was run: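 Quantitative high-throughput screen: compounds were pinned onto parental HEK293 cells (2,000 per well) after a minimum 5 h settling at 37 C, incubated 18 h at 37 C, and intracellular ATP measured by luciferase luminescence.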

[20] = qHTS assay for cell viability of the p53RE-bla HCT-116 cell line (AID 743292); conditions: p53RE-bla HCT-116 viability, ATP luminescence, 16 h; series mostly up to 95 µM; also: % is scaled to controls: 0 for no effect and ±100 for the full control effect; nearly all actives have a fitted effect of over 55% in size
How it was run: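 HCT-116 p53RE-bla cells seeded 4,000/well; 5 h at 37 C; compound (DMSO) added; 16 h at 37 C; CellTiter-Glo added, 30 min RT; luminescence read.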

Peroxisome proliferator-activated receptor alpha (Homo sapiens), sequence (Q07869 whole entry, looked up): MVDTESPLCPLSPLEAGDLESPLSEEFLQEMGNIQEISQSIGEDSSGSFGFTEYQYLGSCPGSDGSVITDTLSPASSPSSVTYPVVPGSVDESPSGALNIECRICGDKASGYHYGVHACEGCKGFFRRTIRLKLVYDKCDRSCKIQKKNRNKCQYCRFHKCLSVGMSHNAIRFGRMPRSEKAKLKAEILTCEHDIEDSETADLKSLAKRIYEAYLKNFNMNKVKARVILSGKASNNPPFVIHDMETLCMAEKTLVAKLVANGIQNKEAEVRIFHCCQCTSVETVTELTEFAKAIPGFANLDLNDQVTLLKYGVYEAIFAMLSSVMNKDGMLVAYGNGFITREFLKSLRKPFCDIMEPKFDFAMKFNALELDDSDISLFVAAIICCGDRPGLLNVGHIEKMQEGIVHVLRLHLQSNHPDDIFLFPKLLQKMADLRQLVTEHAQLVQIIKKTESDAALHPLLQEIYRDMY

O=c1ccc(=O)[nH][nH]1
inactive: Potency [1] > 92 µM | Potency [2] > 92 µM | Potency [3] > 92 µM | Potency [4] > 92 µM | Potency [5] > 92 µM | Potency [6] > 92 µM | Potency [7] | outcome [8] | Potency [9] | outcome [10] | Potency [11] | outcome [12] | Potency [13] | Potency [14] | Potency [15] | Potency [16] | max response [17] -0.0075% and -1.1% | max response [18] 27.2% and 14.4% | max response [19] 3.74% and 5.95% | Potency [20]

O=S(=O)(O)F
inactive: Potency [1] > 92 µM | Potency [2] > 92 µM | Potency [3] > 92 µM | Potency [4] > 92 µM | Potency [5] > 92 µM | Potency [6] > 92 µM | Potency [7] | outcome [8] | Potency [9] | outcome [10] | Potency [11] | outcome [12] | Potency [13] | Potency [14] | Potency [15] | Potency [16] | max response [17] -0.405% | max response [18] -6.55% | max response [19] -2.74% | Potency [20]

Nc1c(Cl)cc([N+](=O)[O-])cc1Cl
inactive: Potency [1] > 92 µM | Potency [2] > 92 µM | Potency [3] > 92 µM | Potency [4] > 92 µM | Potency [5] > 92 µM | Potency [6] > 92 µM | Potency [7] | outcome [8] | Potency [9] | outcome [10] | Potency [11] | outcome [12] | Potency [13] | Potency [14] | Potency [15] | Potency [16] | max response [17] -4.31% and -1.23% | max response [18] 8.8% and -9.21% | max response [19] 7.25% and -11.8% | Potency [20]

CNC(=O)O/N=C/C(C)(C)S(C)=O (centres undefined)
inactive: Potency [1] > 92 µM | Potency [2] > 92 µM | Potency [3] > 92 µM | Potency [4] > 92 µM | Potency [5] > 92 µM | Potency [6] > 92 µM | Potency [7] | outcome [8] | Potency [9] | outcome [10] | Potency [11] | outcome [12] | Potency [13] | Potency [14] | Potency [15] | Potency [16] | max response [17] -3.1% and 0.659% | max response [18] 1.76% and 2.37% | max response [19] 0.711% and -4.36% | Potency [20]

C=CCOCC1CO1 (centres undefined)
inactive: Potency [1] > 92 µM | Potency [2] > 92 µM | Potency [3] > 92 µM | Potency [4] > 92 µM | Potency [5] > 92 µM | Potency [6] > 92 µM | Potency [7] | outcome [8] | Potency [9] | outcome [10] | Potency [11] | outcome [12] | Potency [13] | Potency [14] | Potency [15] | Potency [16] | max response [17] 11.4% | max response [18] 2.37% | max response [19] -5.74% | Potency [20]

C=C(Cl)CCl
inactive: Potency [1] > 92 µM | Potency [2] > 92 µM | Potency [3] > 92 µM | Potency [4] > 92 µM | Potency [5] > 92 µM | Potency [6] > 92 µM | Potency [7] | outcome [8] | Potency [9] | outcome [10] | Potency [11] | outcome [12] | Potency [13] | Potency [14] | Potency [15] | Potency [16] | max response [17] -4.17% | max response [18] 19% | max response [19] -2.76% | Potency [20]

O=[N+]([O-])c1ccccc1O
inactive: Potency [1] > 92 µM | Potency [2] > 92 µM | Potency [3] > 92 µM | Potency [4] > 92 µM | Potency [5] > 92 µM | Potency [6] > 92 µM | Potency [7] | outcome [8] | Potency [9] | outcome [10] | Potency [11] | outcome [12] | Potency [13] | Potency [14] | Potency [15] | Potency [16] | max response [17] -0.691% | max response [18] 5.01% | max response [19] 0.38% | Potency [20]

Clc1cc(Cl)c(Cl)c(Cl)c1
inactive: Potency [1] > 92 µM | Potency [2] > 92 µM | Potency [3] > 92 µM | Potency [4] > 92 µM | Potency [5] > 92 µM | Potency [6] > 92 µM | Potency [7] | outcome [8] | Potency [9] | outcome [10] | Potency [11] | outcome [12] | Potency [13] | Potency [14] | Potency [15] | Potency [16] | max response [17] -0.217% | max response [18] -5.74% | max response [19] -14.6% | Potency [20]

CCC#N
inactive: Potency [1] > 92 µM | Potency [2] > 92 µM | Potency [3] > 92 µM | Potency [4] > 92 µM | Potency [5] > 92 µM | Potency [6] > 92 µM | Potency [7] | outcome [8] | Potency [9] | outcome [10] | Potency [11] | outcome [12] | Potency [13] | Potency [14] | Potency [15] | Potency [16] | max response [17] -3.95% | max response [18] 13.6% | max response [19] -7.94% | Potency [20]

N#CC(O)c1ccccc1 (centres undefined)
inactive: Potency [1] > 92 µM | Potency [2] > 92 µM | Potency [3] > 92 µM | Potency [4] > 92 µM | Potency [6] > 92 µM | Potency [7] | outcome [8] | Potency [9] | outcome [10] | Potency [11] | outcome [12] | Potency [13] | Potency [14] | Potency [15] | Potency [16] | max response [17] 12.9% | max response [18] 12.9% | max response [19] 2.16% | Potency [20]
